High-throughput results: PubChem BioAssay, Sanford-Burnham Center for Chemical Genomics
PABP polyA inh: blocks human PABP binding to poly(A) RNA; P11940; fluorescence polarization; inhibition, % at 35 µM; hit rate 1% among 290,000;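 note: calls also rest on retests at 20 µM and on dose response follow-up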
eIF4H FP inh: inhibitors of RNA binding by human eIF4H. hit rate 0.94% among 290,000. AID 2012. inhibition, % at 35 µM. eIF4H fluorescence polarization binding assay. Q15056;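 note: calls also rest on retests at 20 µM and on dose response follow-up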
CRFR2-BP antag: antagonists of CRF-binding protein/CRF-R2 receptor complex; hit rate 0.59% among 350,000; HEK293 CRF-R2/CRF-BP, CRF-induced calcium fluorescence; AID 588475; inhibition, % at 11.8 µM;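 active = inhibition of the ligand-induced calcium signal above about 50% at the single tested concentration, limit read from the data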
PHOSPHO1 block: blocks human PHOSPHO1 phosphatase activity; Q8TCT1; recombinant PHOSPHO1, absorbance phosphatase assay; inhibition, % at 13.3 µM; hit rate 1.1% among 290,000; in the data active = inhibition above about 60%
Target sequence (Q8TCT1 whole entry, looked up): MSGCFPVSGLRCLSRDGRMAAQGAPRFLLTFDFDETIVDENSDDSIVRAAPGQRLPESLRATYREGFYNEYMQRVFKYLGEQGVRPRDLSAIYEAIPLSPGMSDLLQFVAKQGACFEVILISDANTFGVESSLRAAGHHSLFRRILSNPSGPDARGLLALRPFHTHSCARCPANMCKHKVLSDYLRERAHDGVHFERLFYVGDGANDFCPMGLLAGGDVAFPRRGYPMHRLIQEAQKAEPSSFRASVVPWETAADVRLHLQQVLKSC
PABP1 MLLE inh: blocks PAM2 peptide binding to the PABP1 MLLE domain. hit rate 0.36% among 360,000. GST-MLLE / FITC-PAM2 fluorescence polarization. AID 588489. inhibition, % at 20 µM; in the data active = inhibition above about 35%, passing the limit was not always enough;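 note: plate controls were DMSO wells with GST-MLLE for no effect and wells lacking GST-MLLE protein for full effect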
* hit, by the source's call; ? = inconclusive; nt = no result given; + = active, no number. Most compounds without a hit are left out; they make up all but 2.6% or so of the library. Unless noted, the rule behind the calls is not given here.

SMILES	PABP polyA inh	eIF4H FP inh	CRFR2-BP antag	PHOSPHO1 block	PABP1 MLLE inh
O=C(NCc1ccc2c(c1)OCO2)c1ccc(Br)cc1	-2	-7	4	-47	-9
Cn1cc(C=C2C(=O)OC3(CCCCC3)OC2=O)c2ccccc21	-9	14	-9	2	-13
CCCOC(=O)CSC1=C(C#N)C(c2ccccc2OCC)C(C#N)C(=O)N1 (stereo not drawn)	4	-8	11	75*	18
S=C(NC1CCCCC1)NN1CCCCCC1	nt	nt	4	nt	-33
C=CCSC1=N/C(=C\c2cc(OC)c3c(c2)OCO3)C(=O)S1	22	57*	4	31	-15
C[C@@H]1CN([C@@H](C)CO)C(=O)CCCn2nncc2CO[C@@H]1CN(C)S(=O)(=O)c1cccs1	nt	nt	-21	nt	19
CC(O)CC(=O)OC[C@]12CC[C@H]3[C@@](C)(CC[C@H]4C(C)(C)CCC[C@]34C)[C@@H]1CC(C1=CC(=O)OC1O)O2 (stereo partly drawn)	nt	nt	nt	nt	-1
O=C(NCCc1ccc(F)cc1)c1ccc([N+](=O)[O-])cc1	-9	-4	20	42	3
O=C(O)c1ccc(CNc2ccccc2C(=O)O)cc1	77*	77*	23	-3	0
O=C1CC(c2ccc(O)c(O)c2)Oc2c1ccc(O)c2O (stereo not drawn)	53*	94*	9	-1	-10
Cc1[nH]c2ccccc2c1C(=O)CN1CCC(C)CC1	-16	-4	0	70*	-31
O=C(Nc1ccc(Cl)cc1)[C@@H]1[C@@H]2C(=O)N(c3cccc(F)c3)C(=O)[C@@H]2[C@H]2C=CC=NN21	3	2	-12	-48	2
COc1ccc(NC(=O)c2cccc(S(=O)(=O)N3CCOCC3)c2)cn1	70*	73*	-5	22	19
O=[N+]([O-])c1cc(Br)cc(C=Nc2ccc3c(c2)OCO3)c1O	56*	69*	10	-40	-6
COc1ccc(NC(=O)c2cc(-c3ccco3)nc3ccccc23)cc1	nt	nt	18	nt	1
O=C(O)CCNc1ccc(NCCC(=O)O)c2c1C(=O)c1ccccc1C2=O	?	?	-9	11	97
COc1ccc(NC(=O)N(C)C[C@@H]2OCc3cnnn3CCCC(=O)N([C@@H](C)CO)C[C@H]2C)cc1	nt	nt	15	nt	-3
COc1ccc2cc(C(c3nnnn3Cc3ccc(F)cc3)N3CCCCCC3)c(=O)[nH]c2c1 (stereo not drawn)	28	2	-10	-42	-2
COc1ccc(C(C)N2CC34C=CC(O3)C(C(=O)O)C4C2=O)cc1 (stereo not drawn)	-7	-4	3	-2	17
COC(=O)CCCC1=CC2=CC(=O)C(C)(OC(=O)c3cccs3)C(=O)C2=CN1CCc1ccccn1 (stereo not drawn)	46*	73	-2	31	26
CCS(=O)(=O)c1nc(S(=O)(=O)c2ccc(C)cc2)c(N2CCOCC2)s1	10	8	-16	26	8
O=C(COC(=O)CCc1c[nH]c(=O)[nH]1)Nc1cccc(Cl)c1	35	16	2	25	39*
CCC(=O)N1CCCC(C)(C(=O)Nc2ccc3oc(CC)nc3c2)C1 (stereo not drawn)	nt	nt	nt	nt	0
O=C(COc1ccccc1)Nc1nnc(-c2ccco2)o1	+	56	-2	34	4
Cc1cccc(N2C(N)=NC(N)=NC23CCCCC3)c1	7	-6	52*	9	-4
SMILES	PABP polyA inh	eIF4H FP inh	CRFR2-BP antag	PHOSPHO1 block	PABP1 MLLE inh
CSc1nc(N(C)CCO)c2sc3nc(-c4ccco4)c4c(c3c2n1)CCC4	67*	79*	-8	-77	9
Cc1noc(C)c1S(=O)(=O)NC(=O)C1(C)CCN1C(=O)C1(c2ccc(Cl)cc2)CC1 (stereo not drawn)	nt	nt	nt	nt	-9
Cc1ccc(S(=O)(=O)Cc2ccc([N+](=O)[O-])cc2)cc1	75*	98*	-11	36	8
CC1(C)CC(Cc2ccc(C(=O)c3ccccc3)cc2)N(C(=O)OC(C)(C)C)N1 (stereo not drawn)	nt	nt	-4	nt	7
CCCCN(C1CCS(=O)(=O)C1)S(=O)(=O)c1ccc(OC)c(OC)c1 (stereo not drawn)	nt	nt	-17	nt	4
CCOc1ccccc1NC(=O)C1COc2ccccc2O1 (stereo not drawn)	8	-3	20	5	-4
Cc1ccc(S(=O)(=O)N(C)c2ccc(C(=O)NCC(c3ccco3)N3CCCC3)cc2)cc1 (stereo not drawn)	nt	nt	9	nt	-1
CC(Sc1nc2ccccc2o1)C(=O)O (stereo not drawn)	1	9	-1	76*	-39
CC(C)(C)n1nc2c(c1NC(=O)Cc1ccccc1)CS(=O)(=O)C2	-8	-11	55*	28	3
CN(C)c1cccc(C(=O)OCC(=O)Nc2ccccc2-c2ccccc2)c1	27	-15	8	1	-10
CCc1ccc(S(=O)(=O)/N=C2/C=C(Sc3ncn[nH]3)C(=O)c3ccccc32)cc1	3	-3	-9	41	46*
CC(C)CC1C(=O)N(Cc2cn(CCC3OCCO3)nn2)CCS(=O)(=O)N1Cc1ccc(-c2ccc(Cl)c(Cl)c2)cc1 (stereo not drawn)	nt	nt	-11	nt	17
COCCNC(=O)C1(C)CCCN(C(=O)c2ccc3snnc3c2)C1 (stereo not drawn)	nt	nt	nt	nt	4
Cc1ccc(C)n1-c1ccc(N2CCOCC2)nc1	66*	71*	-13	12	28
Cc1cc(C)nc(N/N=C/c2ccccc2OCc2ccc([N+](=O)[O-])cc2)n1	10	-4	14	5	5
